experiment: qHTS profiling of the MIPE4 collection as inhibitors of Plasmodium falciparum (DD2) proliferation (Rep 2) (AID 743346); settings: P. falciparum Dd2 in erythrocytes, SYBR Green DNA, 72 h; at 28.5 µM
Outline: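 Erythrocytes infected with P. falciparum (0.3% parasitemia, 2.5% hematocrit) incubated with compounds 72 h at 37 C, 5% CO2. Lysis with saponin/Triton buffer containing SYBR Green I, overnight at room temperature in the dark; DNA fluorescence (485/535 nm) normalised to 0.29 uM artemisinin and DMSO.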

| SMILES | parasite growth, % of control (lower = inhibition) |
| --- | --- |
| O=C(N[C@@H](COc1ccc2[nH]c(=O)[nH]c2c1)c1ccccc1)c1cccn(Cc2ccc(F)c(F)c2)c1=O | 75.9% |
| C[C@]12CCC(=O)C(O)=C1CC[C@@H]1[C@H]3CCC(=O)[C@@]3(C)CC[C@@H]12 | 71.5% |
| O=S(=O)(F)Cc1ccccc1 | 85.6% |
| CC(C)(C)c1cc(C=C(C#N)C#N)cc(Br)c1O | 37.3% |
| C[C@@H]1CC[C@@]2(OC1)O[C@H]1C[C@H]3[C@@H]4CC=C5C[C@@H](O[C@@H]6O[C@H](CO)[C@@H](O[C@@H]7O[C@@H](C)[C@H](O)[C@@H](O)[C@@H]7O)[C@H](O)[C@@H]6O[C@@H]6O[C@@H](C)[C@H](O)[C@@H](O)[C@@H]6O)CC[C@]5(C)[C@@H]4CC[C@]3(C)[C@@H]1[C@H]2C | 61.5% |
| O=C(NCC1CCOCC1)c1cnc(Nc2ccc(Cl)cc2Cl)nc1C(F)(F)F | 52.2% |
| CC(=O)OCC1=C(C(=O)O)N2C(=O)[C@@H](N)[C@@H]2SC1 | 77.5% |
| O=C1C=CC[C@@H]2[C@H]3CCCN4CCC[C@@H](CN12)[C@@H]34 | 86.7% |
| CC1=C(O)C(=O)C=C2C1=CC=C1[C@@]2(C)CC[C@@]2(C)[C@@H]3C[C@](C)(C(=O)O)CC[C@]3(C)CC[C@]12C | 16.2% |
| C[C@@H]1CC[C@H]2[C@@H](C)C(=O)O[C@@H]3O[C@@]4(C)CC[C@H]1[C@]32OO4 | 7.78% |
| CC(=O)N(C)c1cccc(-c2ccnc3c(C(=O)c4cccs4)cnn23)c1 | 51.9% |
| COc1cc2cc(c1Cl)N(C)C(=O)C[C@H](OC(=O)C(C)C)[C@]1(C)O[C@H]1[C@H](C)[C@@H]1C[C@@](O)(NC(=O)O1)[C@H](OC)C=CC=C(C)C2 | 21.9% |
